# Screens as filed in PubChem.
# Pol iota inh: blocks human DNA polymerase iota activity. Q9UNA4. Pol iota fluorescent replication assay, 10 min. Potency, µM (titrated, usually from 115 µM), for the others: top-dose activity, negative = inhibition, most hits filed as inhibitors. hit rate 1% among 390,000. AID 588590
# Target sequence (Q9UNA4 whole entry, looked up): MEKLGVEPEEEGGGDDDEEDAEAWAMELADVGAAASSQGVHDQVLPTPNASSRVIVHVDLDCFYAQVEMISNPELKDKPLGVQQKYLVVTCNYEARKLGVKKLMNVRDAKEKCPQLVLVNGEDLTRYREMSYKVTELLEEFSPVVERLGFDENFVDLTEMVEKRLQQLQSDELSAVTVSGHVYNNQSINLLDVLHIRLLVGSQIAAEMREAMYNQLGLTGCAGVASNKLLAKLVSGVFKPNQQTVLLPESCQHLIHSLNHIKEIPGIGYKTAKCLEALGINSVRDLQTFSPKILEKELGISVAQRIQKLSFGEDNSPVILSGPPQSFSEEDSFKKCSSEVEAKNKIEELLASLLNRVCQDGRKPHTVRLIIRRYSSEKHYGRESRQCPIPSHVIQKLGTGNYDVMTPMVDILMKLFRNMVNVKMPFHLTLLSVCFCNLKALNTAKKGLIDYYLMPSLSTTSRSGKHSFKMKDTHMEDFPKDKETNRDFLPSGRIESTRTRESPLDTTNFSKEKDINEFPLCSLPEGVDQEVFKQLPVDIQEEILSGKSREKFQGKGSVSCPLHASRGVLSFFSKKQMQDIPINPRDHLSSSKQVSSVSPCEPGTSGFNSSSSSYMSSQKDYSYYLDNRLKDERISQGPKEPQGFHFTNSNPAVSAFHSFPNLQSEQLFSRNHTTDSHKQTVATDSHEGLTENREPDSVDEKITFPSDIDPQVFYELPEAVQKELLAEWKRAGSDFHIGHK
#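 Pol iota at 10 nM preincubated 15 min with compounds at room temperature; reaction started with fluorescent substrate, 50 nM final. Fluorescence read kinetically at 0 and 10 min; buffer-only wells as negative control.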
# FEN1 inh: blocks human flap endonuclease 1. P39748. Recombinant FEN1 flap cleavage, fluorescence, 15 min. Potency, µM (doses to about 114 µM), without a hit: at the highest dose activity change, negative = inhibition, actives largely listed as inhibitors. hit rate 0.35% among 390,000; note: % is set by controls: 0 for no effect and ±100 for the full control effect; nearly all actives have a fitted effect of over 65% in size
#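 Concentration–response screening of FEN1 (10 nM): 15 min compound preincubation at room temperature, reaction started with 50 nM substrate and read at 0 and 15 min. Corrected, normalized data were fitted by a four-parameter Hill equation.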
# Pol eta inh: DNA polymerase eta (human) inhibition; Q9Y253; AID 588591; Potency, µM (titrated, usually from 114 µM), for inactives: at the top dose activity change, negative = inhibition, actives largely listed as inhibitors; recombinant Pol eta, fluorescent DNA replication assay; hit rate 1.2% among 390,000; note: % is set by controls: 0 for no effect and ±100 for the full control effect
#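 Pol eta (10 nM) was preincubated with compounds for 15 min at room temperature, after which fluorescent replication substrate (50 nM final) was added to start the reaction. Fluorescence was read kinetically at 0 and 10 min.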
# POLB inh: blocks human DNA polymerase beta activity; Pol beta primer extension/strand displacement, fluorescence kinetic; Potency, µM (doses to about 114 µM), for the others: top-dose activity change, negative = inhibition, actives largely listed as inhibitors; hit rate 1.3% among 340,000; note: % is set by controls: 0 for no effect and ±100 for the full control effect
#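 Reaction started by 50 nM substrate onto compound-treated Pol beta (10 nM, 15 min preincubation, room temperature); plates read at 0 min and 10 min. Normalized concentration-effect data fitted by four-parameter Hill equation.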
# WRN helicase inh: WRN helicase (human) inhibition; Q14191; AID 651768; Potency, µM (highest dose often 114 µM), for the others: at the highest dose activity change, negative = inhibition, usual class: inhibitors; hit rate 0.46% among 360,000; WRN helicase unwinding, fluorescent forked duplex, kinetic; note: % is set by controls: 0 for no effect and ±100 for the full control effect; nearly all actives have a fitted effect of over 55% in size
#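 Enzyme (20 nM final) and test compound sit together 15 min at room temperature before substrate addition. Substrate is a single-forked duplex oligonucleotide (100 nM) labelled with fluorophore and quencher, with 2 mM ATP; helicase unwinding raises red fluorescence, read kinetically.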
# Pol kappa inh: blocks human DNA polymerase kappa activity. Potency, µM (titrated, usually from 107 µM), inactives show top-dose activity, negative = inhibition, hits mostly inhibitors. AID 588579. purified Pol kappa, fluorescent DNA synthesis assay, 10 min. Q9UBT6. hit rate 0.53% among 400,000; note: % is set by controls: 0 for no effect and ±100 for the full control effect
#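 Enzyme at 10 nM met test compounds for 15 min at room temperature. Substrate addition (50 nM final) began the reaction, which was monitored by fluorescence at 0 and 10 min.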
# * hit, by the source's call; ? = inconclusive; · = no result given; [ ] = remark or other dose. Rows were chosen to be rich in hits. Some 2.4% of all compounds tested hit in one or more screens of this group. Calls come from the whole dose curve; as a rule, active = well fitted curve in the direction sought with a large enough effect; inconclusive = small, poorly fitted or top-dose-only effect, or another doubt; inactive = no such curve, though single readings can be large; an effect the other way counts as inactive or inconclusive. Potency is the fitted concentration of half-maximal effect.
SMILES,Pol iota inh,FEN1 inh,Pol eta inh,POLB inh,WRN helicase inh,Pol kappa inh
COc1ccc(F)cc1S(=O)(=O)NCCc1sc2nc(-c3ccc(F)cc3)nn2c1C,31.1%,-15.1%,-22.2%,-1.4%,·,-11.1%[60.1 µM]
O=C(COC(=O)c1ccc2ncsc2c1)NC(=O)C1CCCCC1,70.8µM*,14.1%,·,·,·,-26.1%
COc1ccc(NC(=O)c2nnn(CC(=O)Nc3c(C)cc(C)cc3C)c2N)cc1OC,33.8%,-2.5%,-1.9%,14.2%,·,0.9%
COc1ccccc1NC(=O)CSc1nc(-c2ccc(C(C)(C)C)cc2)c(C#N)c(=O)[nH]1,-28.7%,-11.7%,·,79.4µM*,·,-19.8%
O=C(O)COc1ccc(/C=C/C(=O)c2ccc3ccccc3c2)cc1,17.8µM*,-7.8%,25.1µM*,-11.3%,?,-13.4%
COc1ccccc1NC(=O)CSc1nc(O)cc(=O)n1-c1ccccc1OC,39.8µM*,-1.9%,-4.6%,?,-24.3%,-36.9%
O=C(O)CCCCCNC(=O)/C=C/c1ccco1,-16.3%,16.0%,2.8%,?,-11.3%,-17.4%
O=C(O)c1ccc(NC(CSCc2ccc(F)cc2)C(=O)O)c([N+](=O)[O-])c1 (configuration not stated),79.4µM*,2.0%,-1.0%,3.4%,-2.0%,-14.8%
Cc1cc2c(c(=O)n1-c1ccccc1)C1O[C@](c3ccsc3)(Cc3ccccc31)O2,·,·,·,5.01µM*,·,·
CC(=O)N1CCCc2cc(S(=O)(=O)N3CCCC(C(=O)Nc4cc(Cl)ccc4C)C3)ccc21 (configuration not stated),15.9%,6.7%,-15.8%,2.2%,·,-3.5%[60.1 µM]
Cc1ccc2c(c1)c1c(c(=O)n(-c3ccccc3C)c(=O)n1CC(=O)N1CCCC1)n2C,10.9%,-5.6%,-7.0%,24.5%,·,-13.9%
CC(C)ON(C(C(=O)NO)C(C)C)S(=O)(=O)c1ccc(-c2ccccc2)cc1 (configuration not stated),·,·,·,·,·,1.4%[60.1 µM]
CC(=O)n1nc(-c2cccnc2)nc1NCc1ccc(F)cc1,-25.7%,-0.1%,-1.5%,23.9%,·,7.2%
CN(C(=O)CSc1ncnc2ccccc12)C1CCCCC1,27.7%,1.6%,-17.9%,·,-14.3%,-9.2%
COc1cccc(NC(=O)Cn2nc(Cc3cccnc3)c3ccccc3c2=O)c1,15.3%,-0.7%,-15.2%,7.1%,5.2%,-9.1%
O=C(Nc1ccc(-c2nc3ncccc3o2)cc1)c1ccc(Br)o1,13.2%,-0.6%,?,-2.6%,-0.3%[57.1 µM],1.0%
CCc1ccc(S(=O)(=O)c2cn(CC(=O)Nc3ccc(F)c(Cl)c3)c3ccccc3c2=O)cc1,28.1%,-14.0%,-22.3%,29.9%,·,2.7%
COc1cc2c(NC3CCN(C)CC3)nc(N3CCCN(C)CC3)nc2cc1OCCOCCN(C)C,?,28.2µM*,·,·,·,-15.5%
O=C(CNC(=O)c1ccc2c(c1)OCO2)N/N=C/c1cc(Br)ccc1O,-18.0%,-4.5%,-6.2%,44.7µM*,-14.1%,-12.8%
CN=c1sc2c(n1C)C(=O)c1ccccc1C2=O,?,-3.7%,79.4µM*,·,-23.2%,-3.3%
COc1ccc(S(=O)(=O)N2CCN(CC(=O)c3ccc(O)c(O)c3)CC2)cc1,?,-11.1%,?,?,-6.0%[11.6 µM],31.6µM*
O=C(Cc1cccs1)NC1C(=O)N2C(C(=O)[O-])=C(C[n+]3ccccc3)CSC12 (configuration not stated),·,·,·,·,·,3.55µM*
Cc1ccc(-c2nc(SC(C)C(=O)NC3CC3)n[nH]2)cc1 (configuration not stated),·,·,-14.9%,·,4.3%,·
CCOc1ccc(N/C=C/C(=O)c2ccc(OC)c(OC)c2)cc1,5.4%,0.0%,4.8%,2.8%,-4.2%,-1.6%
CCOc1ccccc1NS(=O)(=O)c1cn(C)nc1C,89.1µM*,5.7%,-16.4%,-9.4%,4.9%[57.1 µM],-2.5%
SMILES,Pol iota inh,FEN1 inh,Pol eta inh,POLB inh,WRN helicase inh,Pol kappa inh
COc1cc(OC)c(NC(=O)c2cn(C)c(=O)c3cc(OC)c(OC)cc23)cc1Cl,30.2%,-7.0%,56.2µM*,9.1%,·,-19.7%
CCOC(=O)c1c(NC(=O)c2cc3nc(-c4ccc(OC)cc4)cc(C(F)(F)F)n3n2)sc2c1CCC(C)C2 (configuration not stated),14.3%,-2.8%,-14.9%,-13.5%,·,-3.9%[60.1 µM]
COc1cc(OC)c2c(C)c(CC(=O)NCCc3ccccc3OC)c(=O)oc2c1,6.9%,-1.8%,-12.1%,2.1%,·,-3.8%
COc1cc2c(cc1OC)[C@@H]1O[C@](c3ccsc3)(C2)Oc2cc(C)n(-c3ccccc3)c(=O)c21,·,·,·,11.2%[22.9 µM],·,·
Cc1cc(N2CCN(c3ccccc3F)CC2)n2cnnc2n1,13.9%,-12.5%,-7.0%,11.1%,·,-9.2%
COc1ccc(NC(=O)CN2C(=O)C(=O)c3ccccc32)c(OC)c1,29.2%,-2.3%,-15.9%,15.9%,·,0.1%
Cc1ccc(-n2nc(-c3ccco3)cc2C(=O)O)cc1,17.8µM*,-8.5%,14.1µM*,?,44.7µM*,?
O=C(Nc1ccc(Br)cc1)c1csc(-c2ccncc2)n1,63.2%,6.2%,0.0%,6.5%,?,0.9%
CCn1c(=S)[nH]c2scc(-c3cccs3)c2c1=O,-16.7%,13.9%,-2.8%,-0.5%,-15.1%,-16.5%
C#CCNC(=O)C1=C[C@H](c2ccc3c(c2)OCO3)C[C@H](OCCCCO)O1,35.5µM*,5.7%,50.1µM*,·,-6.9%,-29.6%
Cc1ccc(/C=c2\sc3nc(-c4ccccc4Br)nn3c2=O)o1,?,?,10µM*,14.1µM*,?,20µM*
CCOc1ccc(C2C(=O)N(C3CCCCCC3)CC(=O)N2Cc2ccc(C)cc2)cc1OC (configuration not stated),-11.1%,6.4%,2.9%,-12.9%,·,-8.8%[60.1 µM]
CC(C)Oc1cccc(C(=O)N/N=C/c2ccoc2)c1,1.8%,-2.7%,-8.4%,-2.2%,-4.3%,-9.1%
CC(CCC(C)C(C)(C)C)[C@@H]1CC[C@H]2C3C[C@H](OS(O)(=S)=S)[C@H]4C[C@H](OS(O)(=S)=S)[C@@H](OS(O)(=S)=S)C[C@]4(C)[C@H]3CC[C@]12C (some centres not stated) (tested in a mixture with another compound),3.55µM*,5.01µM*,3.55µM*,·,15.8µM*,20µM*
O=[N+]([O-])c1cc(CN(CCO)CCO)ccc1O,25.1µM*,-10.3%,?,50.1µM*,-31.1%,?
CC(C)OCCCNc1nc2c(cnn2C)c(=O)[nH]1,110.0%,-1.7%,-17.9%,·,-8.4%,3.2%
COCCn1c(=O)c(-c2cccc(C#N)c2)nc2cnc(Oc3ccc(OC)cc3)nc21,·,·,·,·,·,8.5%[60.1 µM]
O=C1C=C(Nc2ccccc2)C(=O)c2ccccc21,27.7%,-12.6%,-9.2%,44.6%,-6.0%,-3.3%
CO[C@@H]1C[C@H](O[C@H]2[C@@H](C)[C@H](O[C@@H]3O[C@@H](C)C[C@@H](N(C)C)[C@@H]3OC(C)=O)[C@H](C)C[C@]3(CO3)C(=O)[C@H](C)[C@H](OC(C)=O)[C@H](C)[C@H](C)OC(=O)[C@@H]2C)O[C@H](C)[C@@H]1OC(C)=O,·,·,·,·,·,-7.8%[12 µM]
CCOc1cc(/C=N/n2c(COc3ccccc3)n[nH]c2=S)ccc1O,17.0%,4.8%,-18.2%,1.9%,4.3%,8.3%
Cc1ccc(-c2nc(N/N=C/c3ccncc3)c3ccccc3n2)cc1,?,-0.8%,44.7µM*,?,-28.9%[57.1 µM],-17.2%
